Reference: the supplement of paper PMC6897291

Tested on: RIVA
Assay: growth inhibition by drug plus 177Lu-lilotomab satetraxetan (1 - RLU/untreated control) (fraction); higher = stronger inhibition
Settings: 177Lu-lilotomab satetraxetan 0.5 ug/ml
Description: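 RIVA (RI-1) ABC-DLBCL cells were pretreated or not for 18 h with 0.5 ug/ml 177Lu-lilotomab satetraxetan (600 MBq/mg), washed and seeded (3000 cells/well) on 384-well plates pre-printed with the Selleck Cambridge Cancer Compound library. Viability was read by RealTime-Glo luminescence on days 3-6 after seeding. Effect = 1 - RLU/mean RLU of the 48 untreated no-drug control wells per plate; Bliss score = (M-E)/(1-Fa).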

| Compound | growth inhibition by drug plus 177Lu-lilotomab satetraxetan (10 nM, time (day): 3) | growth inhibition by drug plus 177Lu-lilotomab satetraxetan (10 nM, time (day): 4) | growth inhibition by drug plus 177Lu-lilotomab satetraxetan (10 nM, time (day): 5) | growth inhibition by drug plus 177Lu-lilotomab satetraxetan (10 nM, time (day): 6) | growth inhibition by drug plus 177Lu-lilotomab satetraxetan (100 nM, time (day): 3) | growth inhibition by drug plus 177Lu-lilotomab satetraxetan (100 nM, time (day): 4) | growth inhibition by drug plus 177Lu-lilotomab satetraxetan (100 nM, time (day): 5) | growth inhibition by drug plus 177Lu-lilotomab satetraxetan (100 nM, time (day): 6) |
| --- | --- | --- | --- | --- | --- | --- | --- | --- |
| CCC1(c2ccc(N)cc2)CCC(=O)NC1=O (stereo not given) [Aminoglutethimide (Cytadren)] | 0.446 | 0.523 | 0.538 | 0.547 | 0.226 | 0.376 | 0.379 | 0.408 |
| Cn1cc(C2=C(c3cn(C4CCN(Cc5ccccn5)CC4)c4ccccc34)C(=O)NC2=O)c2ccccc21 | 0.515 | 0.546 | 0.557 | 0.564 | 0.356 | 0.435 | 0.443 | 0.436 |
| O=P1(N(CCCl)CCCl)NCCCO1 (stereo not given) [Cyclophosphamide monohydrate] | 0.338 | 0.47 | 0.502 | 0.506 | 0.305 | 0.403 | 0.426 | 0.394 |
| CC1=C2C[C@H]3[C@@H](CC=C4C[C@@H](O)CC[C@@]43C)[C@@H]2CC[C@]12O[C@@H]1C[C@H](C)CN[C@H]1[C@H]2C [Cyclopamine] | 0.301 | 0.397 | 0.41 | 0.418 | 0.454 | 0.57 | 0.559 | 0.53 |
| Cc1ccccc1-n1c(Cn2cnc3c(N)ncnc32)nc2cccc(C)c2c1=O | 0.471 | 0.529 | 0.546 | 0.556 | 0.375 | 0.45 | 0.472 | 0.479 |
